Among the test systems are RPMI-8226 leukemia; OVCAR-8 ovarian; OVCAR-5 ovarian; OVCAR-4 ovarian; SK-OV-3 ovarian; IGROV1 ovarian; HS 578T breast; NCI/ADR-RES ovarian; T-47D breast; BT-549 breast; MDA-MB-435 melanoma; SW-620 colon; MCF7 breast; HCT-116 colon; HCC-2998 colon; KM12 colon; MDA-MB-468 breast; OVCAR-3 ovarian.
Common to all, as to assay: NCI-60 one-dose screen, 48 h (100 = growth as untreated, 0 = no growth, -100 = all killed)
Settings in all cases: 10 µM unless noted

Compounds without any hit were thinned out: in the full panel of roughly 83,000, 20% have a hit.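 Activity criterion: percent growth below 10, measured after cells in 96-well plates were exposed to a single compound concentration for 48 hours.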 A number with no mark means an inactive call. The source made the active and inactive calls.

As for `NC(=S)Nc1cccc(NC(N)=S)c1`, the growth was 109% in the assay with RPMI-8226 leukemia; 94% with OVCAR-8 ovarian; 104% in the assay with OVCAR-5 ovarian; 94.6% in the assay on OVCAR-4 ovarian; 126% with SK-OV-3 ovarian; 97.5% with IGROV1 ovarian. For the same molecule, the growth is 105% in the assay on HS 578T breast; 97.6% in the assay with NCI/ADR-RES ovarian; 86.8% in the assay with T-47D breast; 115% with BT-549 breast; 97.3% in the assay on MDA-MB-435 melanoma; 107% in the assay on SW-620 colon. Besides, the growth with MCF7 breast is 91.7%; in the assay on HCT-116 colon, 107%; in the assay with HCC-2998 colon it was 117%; with KM12 colon it was 87.6%; with MDA-MB-468 breast, 86.5%.
On to `CN1CCN(c2ccc3c(c2)nc(NNC(=O)c2cnccn2)c2cccn23)CC1`, for which the growth was 5.23% (active) with RPMI-8226 leukemia; -79.4% (active) in the assay on OVCAR-8 ovarian; -25% (active) in the assay on OVCAR-5 ovarian; -37.6% (active) with OVCAR-4 ovarian; -51.3% (active) in the assay with SK-OV-3 ovarian; 12.4% in the assay on IGROV1 ovarian. Also, the growth with OVCAR-3 ovarian was -19.7% (active); with HS 578T breast, 34.1%; with NCI/ADR-RES ovarian, -10% (active); in the assay on T-47D breast, -55.6% (active); in the assay with SW-620 colon, 9.85% (active); with MCF7 breast, -39.1% (active). The growth with HCT-116 colon is -52.1% (active); in the assay with HCC-2998 colon, -44.5% (active); in the assay on KM12 colon, 1.89% (active); in the assay on MDA-MB-468 breast, -42.2% (active).
As for `O=C(NNc1nc2cc(F)ccc2n2c(CN3CC4CNCC4C3)ccc12)c1ccncn1` (stereo not drawn), the growth was 21.6% in the assay on RPMI-8226 leukemia; 13% in the assay on OVCAR-8 ovarian; 34.8% in the assay on OVCAR-5 ovarian; 28.6% in the assay with OVCAR-4 ovarian; 31.5% with SK-OV-3 ovarian; 22.1% in the assay on IGROV1 ovarian. The growth was 43.1% with OVCAR-3 ovarian; 45.3% in the assay with HS 578T breast; 12.4% in the assay on T-47D breast; 32.1% in the assay with MDA-MB-435 melanoma; 31.3% in the assay with SW-620 colon; 14.7% in the assay with MCF7 breast. The growth with HCT-116 colon is 14.7%; in the assay with HCC-2998 colon, 56.7%; with KM12 colon, 27.9%; in the assay on MDA-MB-468 breast it was -3.86% (active).
In the case of `NS(=O)(=O)c1ccc(-n2cc(-c3cccc(NC(=O)c4ccc(Cl)c(C(F)(F)F)c4)c3)nn2)cc1`, the growth with RPMI-8226 leukemia is 46.3%; with OVCAR-8 ovarian it was -60.8% (active); with OVCAR-5 ovarian it was 28.6%; in the assay on OVCAR-4 ovarian it was 44.7%; in the assay on SK-OV-3 ovarian it was 55.7%; in the assay with IGROV1 ovarian it was 58.6%. Further, the growth was -4.74% (active) with OVCAR-3 ovarian; 32.1% with HS 578T breast; 78.2% in the assay with NCI/ADR-RES ovarian; -11.1% (active) in the assay with T-47D breast; 42% in the assay on SW-620 colon; 1.38% (active) in the assay with MCF7 breast. The growth in the assay with HCT-116 colon was 26.2%; in the assay on HCC-2998 colon, 41.8%; in the assay with KM12 colon, 5.73% (active); in the assay on MDA-MB-468 breast, -0.759% (active).
As to `Cc1ccc(-c2nnc3ccc(N/N=C/c4ccccc4)nn23)cc1`, the growth in the assay on RPMI-8226 leukemia is 80.6%; with OVCAR-5 ovarian, 107%; in the assay on OVCAR-4 ovarian, 69.1%; in the assay with SK-OV-3 ovarian, 100%; in the assay with IGROV1 ovarian, 98.9%; with OVCAR-3 ovarian, 30.3%. The growth is 46.6% in the assay with HS 578T breast; 84.1% in the assay with NCI/ADR-RES ovarian; 98.8% with T-47D breast; 76.1% in the assay on MDA-MB-435 melanoma; 90.6% in the assay with SW-620 colon; 47.9% in the assay on MCF7 breast. Also, the growth with HCT-116 colon was 99.5%; in the assay on HCC-2998 colon it was 111%; with KM12 colon it was 57.2%; in the assay with MDA-MB-468 breast, 91.4%.
For the molecule `COc1ccc(C(=O)/C=C/c2ccc(Cl)c(Cl)c2)cc1S(N)(=O)=O`, the growth is -6.75% (active) with RPMI-8226 leukemia; -45.3% (active) in the assay on OVCAR-8 ovarian; 10.7% in the assay on OVCAR-5 ovarian; 34.6% in the assay on OVCAR-4 ovarian; 52.5% with SK-OV-3 ovarian; 11.1% with IGROV1 ovarian. Also, the growth was -23.5% (active) in the assay on OVCAR-3 ovarian; 86.9% in the assay with HS 578T breast; 14.8% in the assay on NCI/ADR-RES ovarian; -54.7% (active) with T-47D breast; 2.27% (active) with MDA-MB-435 melanoma; -48.8% (active) in the assay with SW-620 colon. Moreover, the growth in the assay on MCF7 breast was -48.7% (active); with HCT-116 colon, -96.2% (active); in the assay on HCC-2998 colon, -74.1% (active); with KM12 colon, -46.7% (active); with MDA-MB-468 breast, -19.4% (active).
Turning to `COc1ccc(C(=O)/C=C/c2ccccc2Br)cc1S(N)(=O)=O`, the growth in the assay on RPMI-8226 leukemia was -9.4% (active); in the assay on OVCAR-5 ovarian, -6.5% (active); with OVCAR-4 ovarian, 35.2%; with SK-OV-3 ovarian it was 69.8%; in the assay with IGROV1 ovarian it was 38.5%; with OVCAR-3 ovarian it was -56.5% (active). Also, the growth in the assay on HS 578T breast is 47%; in the assay with T-47D breast, -5.31% (active); in the assay with MDA-MB-435 melanoma, 23.4%; in the assay on SW-620 colon, -45.7% (active); with MCF7 breast, -70.5% (active); with HCT-116 colon it was -97% (active). In addition, the growth in the assay with HCC-2998 colon was -65.6% (active); in the assay with KM12 colon it was -71% (active); with MDA-MB-468 breast, -60.3% (active).

(Values after PubChem BioAssay (NCI).)
